From PubChem BioAssay AID1159580 (chemical genetic matrix, 2015)
Screen size: about 5,500 compounds; about 2,000 (36%) were called active. Another 18% or so got no clear call; they are omitted. Rule as the data show it: active = normalized growth mostly below about 0.91 (no sharp cut-off); inconclusive = no clear call, values can overlap the other calls; inactive = mostly above about 0.92. The list shows a part of the results.

Assay: chemical genetic growth profiling, strain panel (AID 1159580);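 also: tested at 20 µM; growth read once vehicle control cultures reached saturation at 30 °C; 1 = growth at the plate median or of vehicle wells; lower values mean less growth of the strain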
Settings: S. cerevisiae deletion strains, growth OD
[1] = locus YAR019C, strain CDC15, stronger effect = lower value
[2] = locus YBL105C, strain PKC1, stronger effect = lower value
[3] = locus YBR135W, strain CKS1, stronger effect = lower value
[4] = locus YBR136W, strain MEC1, stronger effect = lower value
[5] = locus YBR160W, strain CDC28, stronger effect = lower value
[6] = locus YDL017W, strain CDC7, stronger effect = lower value
[7] = locus YDL028C, strain MPS1, stronger effect = lower value
[8] = locus YDL101C, strain DUN1, stronger effect = lower value
[9] = locus YDL108W, strain KIN28, stronger effect = lower value
[10] = locus YDL132W, strain cdc53, stronger effect = lower value
[11] = locus YDL214C, strain PRR2, stronger effect = lower value
[12] = locus YDR052C, strain DBF4, stronger effect = lower value
[13] = locus YDR054C, strain cdc34, stronger effect = lower value
[14] = locus YDR226W, strain ADK1, stronger effect = lower value
[15] = locus YDR477W, strain SNF1, stronger effect = lower value
[16] = locus YER123W, strain YCK3, stronger effect = lower value
[17] = locus YER133W, strain GLC7, stronger effect = lower value
[18] = locus YFL009W, strain cdc4, stronger effect = lower value
[19] = locus YFL029C, strain CAK1, stronger effect = lower value
[20] = locus YFR003C, strain YPI1, stronger effect = lower value
[21] = locus YFR019W, strain FAB1, stronger effect = lower value
[22] = locus YFR028C, strain CDC14, stronger effect = lower value
[23] = locus YGR040W, strain KSS1, stronger effect = lower value
[24] = locus YGR052W, strain FMP48, stronger effect = lower value
[25] = locus YGR092W, strain DBF2, stronger effect = lower value
[26] = locus YHR030C, strain SLT2, stronger effect = lower value
[27] = locus YHR079C, strain IRE1, stronger effect = lower value
[28] = locus YHR082C, strain KSP1, stronger effect = lower value
[29] = locus YHR205W, strain SCH9, stronger effect = lower value
[30] = locus YIL147C, strain SLN1, stronger effect = lower value
[31] = locus YJL095W, strain BCK1, stronger effect = lower value
[32] = locus YJL128C, strain PBS2, stronger effect = lower value
[33] = locus YJL157C, strain FAR1, stronger effect = lower value
[34] = locus YJR016C, strain ILV3, stronger effect = lower value
[35] = locus YJR066W, strain TOR1 (second series), stronger effect = lower value
[36] = locus YJR066W, strain TOR1, stronger effect = lower value
[37] = locus YKL048C, strain ELM1, stronger effect = lower value
[38] = locus YKL067W, strain YNK1, stronger effect = lower value
[39] = locus YKL101W, strain HSL1, stronger effect = lower value
[40] = locus YKL193C, strain SDS22, stronger effect = lower value
[41] = locus YKL203C, strain TOR2, stronger effect = lower value
[42] = locus YLR113W, strain HOG1, stronger effect = lower value
[43] = locus YLR133W, strain CKI1, stronger effect = lower value
[44] = locus YLR403W, strain SFP1, stronger effect = lower value
[45] = locus YML070W, strain DAK1, stronger effect = lower value
[46] = locus YMR001C, strain CDC5, stronger effect = lower value
[47] = locus YMR205C, strain PFK2 (second series), stronger effect = lower value
[48] = locus YMR277W, strain FCP1, stronger effect = lower value
[49] = locus YNL006W, strain LST8, stronger effect = lower value
[50] = locus YNL020C, strain ARK1, stronger effect = lower value
[51] = locus YNL161W, strain CBK1, stronger effect = lower value
[52] = locus YNL183C, strain NPR1, stronger effect = lower value
[53] = locus YNL207W, strain RIO2, stronger effect = lower value
[54] = locus YNL222W, strain SSU72, stronger effect = lower value
[55] = locus YNL307C, strain MCK1 (second series), stronger effect = lower value
[56] = locus YOL078W, strain AVO1, stronger effect = lower value
[57] = locus YOL136C, strain PFK27, stronger effect = lower value
[58] = locus YOR061W, strain CKA2, stronger effect = lower value
[59] = locus YOR119C, strain RIO1, stronger effect = lower value
[60] = locus YOR231W, strain MKK1, stronger effect = lower value
[61] = locus YOR329C, strain SCD5, stronger effect = lower value
[62] = locus YPL031C, strain PHO85, stronger effect = lower value
[63] = locus YPL153C, strain RAD53, stronger effect = lower value
[64] = locus YPL204W, strain HRR25, stronger effect = lower value
[65] = locus YPL209C, strain IPL1, stronger effect = lower value
[66] = locus YPL256C, strain CLN2, stronger effect = lower value
[67] = locus YPR025C, strain CCL1, stronger effect = lower value
[68] = locus YPR106W, strain ISR1, stronger effect = lower value
[69] = locus YPR111W, strain DBF20, stronger effect = lower value
[70] = strain NNK1, stronger effect = lower value
[71] = strain TSCII, stronger effect = lower value

Measured: normalized growth

N/C(=N/OC(=O)c1ccccc1Cl)c1ccc2nonc2c1
inactive: [1] 0.967 | [2] 0.963 | [3] 0.962 | [4] 0.966 | [5] 0.959 | [6] 0.968 | [7] 0.964 | [8] 0.977 | [9] 0.973 | [10] 0.958 | [11] 0.978 | [12] 0.976 | [13] 0.95 | [14] 0.975 | [15] 0.989 | [16] 0.977 | [17] 0.961 | [18] 0.965 | [19] 0.963 | [20] 0.972 | [21] 0.956 | [22] 0.977 | [23] 0.976 | [24] 1.05 | [25] 0.847 | [27] 0.963 | [28] 1.01 | [29] 0.971 | [30] 0.96 | [31] 0.904 | [32] 0.985 | [33] 0.977 | [34] 0.966 | [35] 0.915 | [36] 0.947 | [37] 0.985 | [38] 0.986 | [39] 0.991 | [40] 0.965 | [41] 1.01 | [42] 0.96 | [43] 0.994 | [44] 0.96 | [45] 0.99 | [46] 0.97 | [47] 0.984 | [48] 0.963 | [49] 0.974 | [50] 0.98 | [51] 0.973 | [52] 0.955 | [53] 0.964 | [54] 0.968 | [55] 0.982 | [56] 0.972 | [57] 0.983 | [58] 0.985 | [59] 1.07 | [60] 0.96 | [61] 0.97 | [62] 0.966 | [63] 0.959 | [64] 0.95 | [65] 0.968 | [66] 0.963 | [67] 0.962 | [68] 0.981 | [69] 0.974 | [70] 0.98 | [71] 0.962
active: [26] 0.825

Cc1nn(Cc2cccc(C(=O)O/N=C(/N)c3ccc(Cl)cc3)c2)c(C)c1Br
inactive: [1] 0.982 | [2] 0.978 | [3] 0.971 | [4] 0.977 | [5] 0.973 | [6] 0.974 | [7] 0.981 | [8] 0.987 | [9] 0.972 | [10] 0.979 | [11] 0.972 | [12] 0.98 | [13] 0.973 | [14] 0.978 | [15] 0.915 | [16] 0.929 | [17] 0.953 | [18] 0.965 | [19] 0.991 | [20] 0.982 | [21] 0.974 | [22] 0.962 | [23] 0.93 | [24] 1.03 | [25] 0.978 | [26] 1.01 | [27] 1.1 | [28] 1.07 | [29] 0.999 | [30] 0.984 | [31] 0.932 | [32] 1.01 | [33] 0.985 | [34] 0.977 | [35] 0.954 | [36] 1.08 | [37] 0.968 | [38] 0.958 | [39] 0.924 | [40] 0.98 | [41] 1.02 | [42] 0.915 | [43] 0.972 | [44] 0.93 | [45] 0.947 | [46] 0.983 | [47] 0.965 | [48] 0.973 | [49] 0.99 | [50] 0.972 | [51] 0.984 | [52] 0.997 | [53] 0.984 | [54] 0.979 | [55] 1 | [56] 0.977 | [57] 0.955 | [58] 0.955 | [59] 1.01 | [60] 0.927 | [61] 0.98 | [62] 0.929 | [63] 0.81 | [64] 0.942 | [65] 0.987 | [66] 1.03 | [67] 0.978 | [68] 0.99 | [69] 0.995 | [70] 0.998 | [71] 0.987
